Laboratory results published in PubChem BioAssay (Tox21).
Inconclusive results are not listed. Activity calls are given as the source filed them. Unless noted, calls follow the shape of the dose curve; as a rule, active = well fitted curve in the direction sought with a large enough effect in the repeat runs; inconclusive = weak or mixed curves; inactive = no such curve, though single readings can be large; an effect the other way counts as inactive or inconclusive.

What was measured:
[1] = qHTS assay to identify small molecule agonists of the peroxisome proliferator-activated receptor delta (PPARd) signaling pathway - cell viability counter screen (AID 743211); also: % is scaled to controls: 0 for no effect and ±100 for the full control effect; nearly all actives have a fitted effect of over 55% in size
Summary of the method: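 Multiplexed format: after the 2 h room-temperature LiveBLAzer B/G FRET step, CellTiter-Glo was added to the same wells. Luminescence after 30 min gave cell viability; compound exposure was 17 h at 37C.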

[2] = target: Peroxisome proliferator-activated receptor delta (Homo sapiens) (UniProt Q03181); test: qHTS assay to identify small molecule agonists of the peroxisome proliferator-activated receptor delta (PPARd) signaling pathway (AID 743212; calls by dose curve; also: % is scaled to controls: 0 for no effect and ±100 for the full control effect)
Chain of Peroxisome proliferator-activated receptor delta (Homo sapiens) (Q03181 whole entry, looked up): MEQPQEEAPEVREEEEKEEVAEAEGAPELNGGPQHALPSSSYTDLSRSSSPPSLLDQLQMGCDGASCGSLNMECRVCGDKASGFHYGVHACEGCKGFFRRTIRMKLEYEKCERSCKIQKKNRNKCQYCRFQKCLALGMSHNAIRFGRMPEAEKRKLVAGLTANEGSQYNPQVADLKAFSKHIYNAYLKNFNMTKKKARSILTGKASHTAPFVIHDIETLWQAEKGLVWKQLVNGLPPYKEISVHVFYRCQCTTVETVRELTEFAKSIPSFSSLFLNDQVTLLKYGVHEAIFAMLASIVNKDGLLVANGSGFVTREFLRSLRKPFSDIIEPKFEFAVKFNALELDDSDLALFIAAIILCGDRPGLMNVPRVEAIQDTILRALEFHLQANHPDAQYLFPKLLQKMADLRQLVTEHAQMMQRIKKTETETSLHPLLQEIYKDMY
Summary of the method: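 Read-out: beta-lactamase FRET fluorescence after 2 h room-temperature incubation with LiveBLAzer B/G substrate. Cells were HEK293H carrying a UAS-bla reporter for PPARd, treated at 37 C with DMSO-dissolved compounds.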

[3] = qHTS assay to identify small molecule antagonists of the peroxisome proliferator-activated receptor delta (PPARd) signaling pathway - cell viability counter screen (AID 743213); also: % is scaled to controls: 0 for no effect and ±100 for the full control effect; nearly all actives have a fitted effect of over 50% in size
Summary of the method: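 In this counter screen, HEK293H cells carrying a UAS-beta-lactamase reporter are co-treated with test compounds and 300 nM L165041 (final) for 17 h at 37 C; cell viability is quantified by CellTiter-Glo luminescence.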

[4] = target: Peroxisome proliferator-activated receptor delta (Homo sapiens) (UniProt Q03181); test: qHTS assay to identify small molecule antagonists of the peroxisome proliferator-activated receptor delta (PPARd) signaling pathway (AID 743215; active = well fitted inhibition curve with a large enough effect in the signal ratio in the repeat runs, not every such curve was filed as active; the % refers to the signal ratio;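 also: cells stimulated with agonist L165041 at 300 nM final during compound exposure; series mostly up to about 62 µM; % is scaled to controls: 0 for no effect and ±100 for the full control effect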)
Summary of the method: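 Here, a reporter line (HEK293H, beta-lactamase under a UAS) measures PPARd signaling. Compounds are tested against agonist L165041 at 300 nM final concentration over 17 h at 37 C, with fluorescence read after substrate.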

[5] = target: Bile acid receptor (Homo sapiens) (UniProt Q96RI1); test: qHTS assay to identify small molecule antagonists of the farnesoid-X-receptor (FXR) signaling pathway (AID 743217; active = well fitted inhibition curve with a large enough effect in the signal ratio in the repeat runs, not every such curve was filed as active; the % refers to the signal ratio; also: potency is read from the fitted curve at half-maximal effect)
Chain of Bile acid receptor (Homo sapiens) (Q96RI1 whole entry, looked up): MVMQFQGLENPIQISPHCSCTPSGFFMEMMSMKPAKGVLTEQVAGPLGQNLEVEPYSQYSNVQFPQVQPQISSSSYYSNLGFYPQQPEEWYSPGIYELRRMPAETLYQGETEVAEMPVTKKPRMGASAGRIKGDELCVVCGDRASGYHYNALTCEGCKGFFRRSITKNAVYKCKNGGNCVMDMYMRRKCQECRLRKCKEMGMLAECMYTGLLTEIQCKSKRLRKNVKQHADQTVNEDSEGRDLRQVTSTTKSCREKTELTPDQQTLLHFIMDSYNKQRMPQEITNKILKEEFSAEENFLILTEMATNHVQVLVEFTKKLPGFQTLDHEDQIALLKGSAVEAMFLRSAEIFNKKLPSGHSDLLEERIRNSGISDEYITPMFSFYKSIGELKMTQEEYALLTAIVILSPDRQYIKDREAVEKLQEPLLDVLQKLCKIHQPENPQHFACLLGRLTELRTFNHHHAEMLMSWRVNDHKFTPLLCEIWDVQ
Summary of the method: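 Test compounds are pin-transferred onto FXR-bla HEK 293T cells, then chenodeoxycholic acid is added at 50 uM final. After 16 h at 37 °C, LiveBLAzer B/G substrate is applied for 2 h at room temperature and fluorescence read.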

[6] = qHTS assay to identify small molecule agonists of the farnesoid-X-receptor (FXR) signaling pathway - cell viability counter screen (AID 743218); also: % is scaled to controls: 0 for no effect and ±100 for the full control effect; nearly all actives have a fitted effect of over 45% in size
Summary of the method: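 Quantitative HTS counter screen measuring ATP-based viability via CellTiter-Glo luminescence in HEK 293T cells carrying a UAS-driven beta-lactamase reporter, after 16 h compound exposure at 37 C.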

[7] = target: Bile acid receptor (Homo sapiens) (UniProt Q96RI1); test: qHTS assay to identify small molecule agonists of the farnesoid-X-receptor (FXR) signaling pathway (AID 743220; active = well fitted activation curve with a large enough effect in the signal ratio in the repeat runs, not every such curve was filed as active; the % refers to the signal ratio; also: % is scaled to controls: 0 for no effect and ±100 for the full control effect)
Summary of the method: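 FXR-UAS-bla HEK 293T cells carrying a UAS-driven beta-lactamase reporter were plated for 5 h at 37C/5% CO2, then exposed to DMSO-dissolved Tox21 10K compounds for 16 h at 37C. A LiveBLAzer B/G FRET substrate was loaded for 2 h at room temperature before fluorescence reading.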

[8] = qHTS assay to identify small molecule antagonists of the farnesoid-X-receptor (FXR) signaling pathway - cell viability counter screen (AID 743221; active = well fitted cell-killing curve with a large enough effect in the repeat runs, not every such curve was filed as active; also: % is scaled to controls: 0 for no effect and ±100 for the full control effect; nearly all actives have a fitted effect of over 50% in size)
Summary of the method: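 CellTiter-Glo, 30 min RT, luminescence; same wells as the LiveBLAzer FRET read. Cells: FXR-UAS-bla HEK 293T. Treatment: compound with chenodeoxycholic acid 50 uM final, 16 h at 37 C.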

[9] = target: Vitamin D3 receptor (Homo sapiens) (UniProt P11473); test: qHTS assay to identify small molecule agonists of the vitamin D receptor (VDR) signaling pathway (AID 743222; calls by dose curve; also: % is scaled to controls: 0 for no effect and ±100 for the full control effect)
Chain of Vitamin D3 receptor (Homo sapiens) (P11473 whole entry, looked up): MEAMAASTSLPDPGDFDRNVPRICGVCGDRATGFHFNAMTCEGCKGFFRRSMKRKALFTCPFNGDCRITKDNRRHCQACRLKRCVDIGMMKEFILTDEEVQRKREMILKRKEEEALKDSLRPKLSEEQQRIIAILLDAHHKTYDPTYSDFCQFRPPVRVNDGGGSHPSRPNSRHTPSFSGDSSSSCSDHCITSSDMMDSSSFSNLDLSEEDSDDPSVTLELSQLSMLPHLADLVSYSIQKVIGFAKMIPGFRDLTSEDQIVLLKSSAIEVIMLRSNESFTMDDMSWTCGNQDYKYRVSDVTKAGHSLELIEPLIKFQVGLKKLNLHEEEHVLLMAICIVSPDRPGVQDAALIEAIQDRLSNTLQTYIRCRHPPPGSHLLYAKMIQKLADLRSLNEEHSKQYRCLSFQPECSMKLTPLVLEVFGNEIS
Summary of the method: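 Tox21 cell reporter format: VDR-bla line, 16 h compound exposure in 5% CO2 at 37C, then fluorescence intensity after 2 h with LiveBLAzer B/G FRET substrate.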

[10] = target: Vitamin D3 receptor (Homo sapiens) (UniProt P11473); test: qHTS assay to identify small molecule antagonists of the vitamin D receptor (VDR) signaling pathway (AID 743223; active = well fitted inhibition curve with a large enough effect in the signal ratio in the repeat runs, not every such curve was filed as active; the % refers to the signal ratio; also: % is scaled to controls: 0 for no effect and ±100 for the full control effect)
Summary of the method: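 After VDR-bla cells are plated and left 4 h at 37C, DMSO-dissolved compounds and 3 nM (final) calcitriol agonist are added. Incubation continues 16 h at 37C; FRET beta-lactamase substrate then develops 2 h at room temperature.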

[11] = qHTS assay to identify small molecule agonists of the vitamin D receptor (VDR) signaling pathway - cell viability counter screen (AID 743224); also: series mostly up to about 63 µM; % is scaled to controls: 0 for no effect and ±100 for the full control effect; nearly all actives have a fitted effect of over 50% in size
Summary of the method: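 CellTiter-Glo viability readout on VDR-bla cells, measured after 16 h of compound treatment at 37C in the same wells.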

[12] = qHTS assay to identify small molecule antagonists of the vitamin D receptor (VDR) signaling pathway - cell viability counter screen (AID 743225); also: % is scaled to controls: 0 for no effect and ±100 for the full control effect; nearly all actives have a fitted effect of over 50% in size
Summary of the method: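 Cytotoxicity toward the VDR-bla HEK 293T line was scored by ATP-based CellTiter-Glo luminescence, read in the wells already used for the beta-lactamase readout after 16 h compound treatment under 3 nM 1-alpha,25-dihydroxyvitamin D3 stimulation.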

[13] = qHTS assay to identify small molecule agonists of the NFkB signaling pathway (AID 1159509; active = well fitted curve in the direction sought with a large enough effect in the signal ratio in the repeat runs, not every such curve was filed as active; the % refers to the signal ratio)
Summary of the method: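 Beta-lactamase reporter assay run in quantitative high-throughput format on an NF-kB-responsive ME-180 line, with 5 hr compound treatment and a FRET-based blue/green fluorescence readout.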

[14] = qHTS assay to identify small molecule agonists of the NFkB signaling pathway - cell viability counter screen (AID 1159515; calls by dose curve; also: series mostly up to about 61 µM; % is scaled to controls: 0 for no effect and ±100 for the full control effect; nearly all actives have a fitted effect of over 55% in size)
Summary of the method: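 Tox21 library compounds were tested for cytotoxicity against NFkB-bla ME-180 cells during a 5 hr exposure at 37 C. CellTiter-Glo luminescence served as the viability read-out.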

[15] = qHTS assay to identify small molecule agonists of the endoplasmic reticulum stress response signaling pathway (AID 1159516; active = well fitted activation curve with a large enough effect in the signal ratio in the repeat runs, not every such curve was filed as active; the % refers to the signal ratio; also: % is scaled to controls: 0 for no effect and ±100 for the full control effect)
Summary of the method: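 Fluorescence at 460 and 530 nm (405 nm excitation) reports beta-lactamase from an ER stress response element in HeLa cells treated 5 hr at 37 C.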

[16] = qHTS assay to identify small molecule agonists of the endoplasmic reticulum stress response signaling pathway - cell viability counter screen (AID 1159517; calls by dose curve)
Summary of the method: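 Steps: seed 1,500 ESRE-bla HeLa cells per well; incubate overnight at 37 C, 5% CO2; add compounds in DMSO for 5 hr; run FRET substrate 2 hr RT; add CellTiter-Glo, wait 30 min, read luminescence.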

[17] = qHTS assay to identify small molecule antagonists of the retinoid-related orphan receptor gamma (ROR-gamma) signaling pathway - cell viability counter screen (AID 1159520)
Summary of the method: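 Tet-on ROR gamma CHO cells were given compounds for 2 hr, then doxycycline hyclate at 1 uM final, and incubated 16 hr at 37 C. Viability was measured as ATP content by CellTiter-Glo luminescence.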

[18] = target: Nuclear receptor ROR-gamma (Homo sapiens) (UniProt P51449); test: qHTS assay to identify small molecule antagonists of the retinoid-related orphan receptor gamma (ROR-gamma) signaling pathway (AID 1159521)
Summary of the method: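 Readout: ONE-Glo luciferase luminescence, 30 min at room temperature. System: Tet-on RORγ CHO, RORE-LUC. Sequence: compound 2 h, doxycycline 1 uM final, 16 h at 37 C.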

[19] = qHTS assay to identify small molecule agonists of the AP-1 signaling pathway - cell viability counter screen (AID 1159525; calls by dose curve; also: nearly all actives have a fitted effect of over 55% in size)
Summary of the method: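 Same-well cytotoxicity counter screen of the Tox21 10K library in ME-180 cells. The readout is ATP-dependent luminescence after 5 h compound treatment. Data are normalised to DMSO and tetra n-octyl ammonium bromide controls.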

[20] = qHTS assay to identify small molecule agonists of the AP-1 signaling pathway (AID 1159526; calls by dose curve; also: % is scaled to controls: 0 for no effect and ±100 for the full control effect)

CCC(C=O)CC
inactive: outcome [1] | outcome [2] | outcome [3] | outcome [4] | Potency [5] | Potency [6] | Potency [7] | outcome [8] | outcome [9] | outcome [10] | Potency [11] | outcome [12] | outcome [13] | outcome [14] | outcome [15] | Potency [16] | outcome [17] | outcome [18] | outcome [19] | outcome [20]

O=Cc1ccc(Cl)c(Cl)c1
inactive: outcome [1] | outcome [2] | outcome [3] | outcome [4] | Potency [6] | outcome [8] | outcome [9] | outcome [10] | Potency [11] | outcome [13] | outcome [14] | outcome [15] | Potency [16] | outcome [17] | outcome [18] | outcome [19] | outcome [20]

O=C(OCC1(COC(=O)c2cccnc2)CCCC(COC(=O)c2cccnc2)(COC(=O)c2cccnc2)C1O)c1cccnc1
inactive: outcome [1] | outcome [2] | outcome [3] | outcome [4] | Potency [6] | outcome [8] | outcome [9] | outcome [12] | outcome [13] | outcome [14] | outcome [15] | Potency [16] | outcome [17] | outcome [18] | outcome [19] | outcome [20]

CCCC/C=C\CCCCCCCCCC=O
inactive: outcome [1] | outcome [2] | outcome [3] | Potency [5] | Potency [7] | outcome [8] | outcome [9] | outcome [10] | Potency [11] | outcome [12] | outcome [13] | outcome [14] | outcome [15] | Potency [16] | outcome [17] | outcome [18] | outcome [19] | outcome [20]

CC(C)OC(=O)CCCCC(=O)OC(C)C
active: Potency [5] 24.6 µM
inactive: outcome [1] | outcome [2] | outcome [3] | Potency [6] | Potency [7] | outcome [8] | outcome [9] | outcome [10] | outcome [13] | outcome [14] | outcome [15] | Potency [16] | outcome [17] | outcome [18] | outcome [19] | outcome [20]

Cc1ccccc1N=O
inactive: outcome [1] | outcome [2] | outcome [3] | Potency [5] | Potency [7] | outcome [8] | outcome [9] | outcome [10] | Potency [11] | outcome [12] | outcome [13] | outcome [14] | outcome [15] | Potency [16] | outcome [17] | outcome [18] | outcome [19] | outcome [20]

CC(C)NCC(O)COc1cccc2[nH]ccc12 (centres undefined)
inactive: outcome [1] | outcome [2] | outcome [3] | outcome [4] | Potency [6] | outcome [8] | outcome [10] | Potency [11] | outcome [13] | outcome [14] | outcome [15] | Potency [16] | outcome [17] | outcome [18] | outcome [19] | outcome [20]

Cc1ccsc1/C=C/C1=NCCCN1C
inactive: outcome [1] | outcome [2] | outcome [3] | outcome [4] | Potency [5] | Potency [7] | outcome [8] | outcome [9] | outcome [10] | Potency [11] | outcome [12] | outcome [13] | outcome [14] | outcome [15] | Potency [16] | outcome [17] | outcome [18] | outcome [19] | outcome [20]

CCCCC(CC)COCCO (centres undefined)
inactive: outcome [1] | outcome [2] | outcome [3] | outcome [4] | outcome [8] | outcome [9] | outcome [10] | Potency [11] | outcome [13] | outcome [14] | outcome [15] | Potency [16] | outcome [17] | outcome [18] | outcome [19] | outcome [20]

CCCCCCCCCC(C)=O
inactive: outcome [1] | outcome [2] | outcome [3] | outcome [4] | Potency [6] | outcome [8] | outcome [9] | outcome [10] | Potency [11] | outcome [12] | outcome [13] | outcome [14] | outcome [15] | Potency [16] | outcome [17] | outcome [18] | outcome [19] | outcome [20]

CC1COc2ccccc2N1 (centres undefined)
inactive: outcome [1] | outcome [2] | outcome [3] | outcome [4] | outcome [8] | outcome [9] | Potency [11] | outcome [12] | outcome [13] | outcome [14] | outcome [15] | Potency [16] | outcome [17] | outcome [18] | outcome [19] | outcome [20]

O=S(O)(O)=S
inactive: activity change, negative = cytotoxicity [1] 0.0962% [at 5.95 µM] | activation [2] 0.0872% [at 5.95 µM] | viability change, negative = cytotoxic [3] -0.861% [at 6.26 µM] | ratio activity, negative = inhibition [4] 3.14% [at 6.26 µM] | viability change, negative = cytotoxic [6] 3.63% [at 5.95 µM] | activity change, negative = cytotoxicity [8] 6.74% [at 5.95 µM] | activity change, negative = cytotoxicity [11] -0.106% [at 5.95 µM] | activation [13] -0.163% [at 6.95 µM] | activity, negative = cytotoxic [14] 0.146% [at 6.95 µM] | activation [15] 0.601% [at 6.95 µM] | activity change, negative = cytotoxicity [16] -2.33% [at 6.95 µM] | activity, negative = cytotoxicity [17] 8.82% [at 8.39 µM] | activity change, negative = inhibition [18] 6.6% [at 8.39 µM] | viability change, negative = cytotoxic [19] 1.76% [at 6.97 µM] | activation [20] 11.4% [at 6.97 µM]

CC(=O)c1sc(C)nc1C
inactive: outcome [1] | outcome [2] | outcome [3] | outcome [4] | Potency [5] | Potency [6] | Potency [7] | outcome [8] | outcome [9] | outcome [10] | outcome [13] | outcome [14] | outcome [15] | Potency [16] | outcome [17] | outcome [18] | outcome [19] | outcome [20]

C[C@H](CCC(=O)O)[C@H]1CC[C@H]2[C@@H]3C(=O)C[C@@H]4CC(=O)CC[C@]4(C)[C@H]3CC(=O)[C@]12C
inactive: outcome [1] | outcome [2] | outcome [3] | outcome [4] | Potency [6] | outcome [8] | outcome [9] | outcome [10] | Potency [11] | outcome [12] | outcome [13] | outcome [14] | outcome [15] | Potency [16] | outcome [17] | outcome [18] | outcome [19] | outcome [20]

CN(C)CCOCCO
inactive: outcome [1] | outcome [2] | outcome [3] | outcome [4] | Potency [5] | Potency [6] | Potency [7] | outcome [8] | Potency [11] | outcome [13] | outcome [14] | outcome [15] | Potency [16] | outcome [17] | outcome [18] | outcome [19] | outcome [20]
